Source: PubChem BioAssay
Sampled rows, rich in hits. Any-hit rate of the full collection: about 7.6%.
KB-3-1 tox: qHTS assay for MDR1-selective chemotherapeutics: Primary screen using the parental adenocarcinoma cell KB-3-1; KB-3-1 viability, CellTiter-Glo ATP luminescence, 72 h; Potency, µM (doses to about 46.1 µM), usual class: cytotoxic; 400,000 compounds, 1.4% hits; further: potency means the concentration at half of the fitted maximal effect; on the % scale 0 is the no-effect control and ±100 the full control effect; nearly all actives have a fitted effect of over 60% in size
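KB-3-1 cells, DMEM (no phenol red) + 10% FBS; compound by pin transfer, 72 h, 37 °C. Readout: CellTiter-Glo luminescence after 10 min. Data normalized, curve-fitted.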
SW480 rereplic: A quantitative high throughput screen for small molecules that induce DNA re-replication in SW480 colon adenocarcinoma cells. 340,000 compounds, 1.8% hits. SW480 DNA re-replication, Hoechst DNA content imaging, 48 h. Potency, µM (series often up to 46.1 µM), inactives show at the highest dose re-replication activation, usual class: activators. AID 624297, 2012; further: potency means the concentration at half of the fitted maximal effect; % of control where 0% means no effect; nearly all actives have a fitted effect of over 55% in size
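Image-based read-out: total Hoechst fluorescence of nuclei (405 nm excitation, 500-530 nm emission), with hits raising the fraction of high-intensity nuclei. SW480 colon cells incubated 48 hr with compounds at 37 C.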
KCNH2 3.1 block: qHTS for Inhibitors of KCHN2 3.1: Mutant qHTS. Potassium voltage-gated channel subfamily H member 2, brain isoform KCNH2 3.1 (human). U2OS KCNH2 3.1, thallium flux FluxOr; stronger effect = lower value. activity change, % (tested at about 1.8 µM). 340,000 compounds, 0.95% hits;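 active means maximum activity change below -70%; inconclusive means maximum activity change from -70% to -50%; inactive means maximum activity change above -50%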;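 further: thallium influx rate constant from kinetic fluorescence after stimulation buffer; on the % scale 0 is the no-effect control and ±100 the full control effect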
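U2OS cells transduced with KCNH2 3.1 mutant virus (1.77 x 10^8 /mL, 4 h), plated overnight at 37 C, loaded 45 min with FluxOr dye plus Red40 quencher. Thallium flux rate constant from kinetic reads after stimulation buffer, normalised to controls.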
KCNH2 WT inh: qHTS for Inhibitors of KCHN2 3.1: Wildtype qHTS; AID 720551, 2013; Voltage-gated inwardly rectifying potassium channel KCNH2 (Homo sapiens), Q12809; activity change, % at 1.84 µM; U2OS, BacMam KCNH2, thallium flux FluxOr; stronger effect = lower value; 340,000 compounds, 0.37% hits;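 active means maximum activity change below -70%; inconclusive means maximum activity change between -70% and -50%; inactive means maximum activity change above -50%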; further: on the % scale 0 is the no-effect control and ±100 the full control effect
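U2OS cells were transduced with wild-type KCNH2 virus (2.03 x 10^8 / mL) for 4 h at room temperature, then cultured overnight at 37 C. Thallium flux was read with FluxOr dye. Rate constants were normalized to DMSO controls.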
MCF10A rereplic: A quantitative high throughput screen for small molecules that induce DNA re-replication in MCF 10a normal breast cells; MCF 10A DNA re-replication, Hoechst nuclear intensity, 48 h; Potency, µM (series often up to 46.1 µM), inactives show at the highest dose activity, positive = re-replication, hits mostly activators; 350,000 compounds, 2.9% hits; AID 624296, 2012; further: potency means the concentration at half of the fitted maximal effect; % of control where 0% means no effect; nearly all actives have a fitted effect of over 50% in size
KB-V1 cytotox: qHTS assay for MDR1-selective chemotherapeutics: Primary screen using the drug-selected MDR subline cells KB-V1; KB-V1 MDR cells viability, CellTiter-Glo, 72 h; Potency, µM (highest dose often 46.1 µM), most hits filed as cytotoxic; 400,000 compounds, 3.4% hits; further: potency means the concentration at half of the fitted maximal effect; on the % scale 0 is the no-effect control and ±100 the full control effect; nearly all actives have a fitted effect of over 60% in size
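Compound-treated KB-V1 multidrug-resistant cells, 72 h, 37 degrees C; viability by CellTiter-Glo. Fitted qHTS curves give the values.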
Active calls of the source: *; [ ] = dose if it differs, or a comment. Unless noted, the call rests on the fitted dose curve; in most records, active means well fitted curve in the direction sought with a large enough effect; inconclusive means small, poorly fitted or top-dose-only effect, or another doubt; inactive means no such curve, though single readings can be large; an effect the other way counts as inactive or inconclusive.

`COc1cc(OC)cc(-c2c(-c3cccs3)c3cc(-c4ccc(OC)c(OC)c4)ccc3n2C)c1` gave KB-3-1 tox inactive, SW480 rereplic 10%, KCNH2 3.1 block -6, KCNH2 WT inh 4, MCF10A rereplic 16µM* and KB-V1 cytotox inactive.
For CCCCCC(=O)NNC(=O)c1c(O)c2ccccc2n(CC)c1=O the results were KB-3-1 tox inconclusive, SW480 rereplic inconclusive, KCNH2 3.1 block 10, KCNH2 WT inh 6, MCF10A rereplic inconclusive and KB-V1 cytotox 23µM*.
For CC(=O)c1ccccc1NC(=O)CSc1nc2ccccc2c(=O)n1CCCN1CCOCC1 the results were KB-3-1 tox inactive, SW480 rereplic 3%, KCNH2 3.1 block 6, KCNH2 WT inh 10, MCF10A rereplic 0% and KB-V1 cytotox inactive.
`COc1ccc(CN2CCC(n3nccc3NC(=O)C3CCCC3)CC2)cc1` gave KB-3-1 tox inactive, SW480 rereplic 0%, KCNH2 3.1 block -49, KCNH2 WT inh 33, MCF10A rereplic -40% and KB-V1 cytotox inactive.
Cc1cc(C)c2c(CC(=O)NNC(=O)c3ccccc3)coc2c1 was read as KB-3-1 tox inactive, SW480 rereplic 1%, KCNH2 3.1 block -7, KCNH2 WT inh -2, MCF10A rereplic -2% and KB-V1 cytotox inactive.
O=C(NCC(=O)N(c1ccccc1F)C(C(=O)NC1CCCC1)c1cccnc1)c1ccco1 (stereo unspecified) was read as KB-3-1 tox inactive, SW480 rereplic 14%, KCNH2 3.1 block -10, KCNH2 WT inh 14, MCF10A rereplic 2% and KB-V1 cytotox inactive.
Screening Cc1c(C(=O)NCc2ccco2)sc2nc(-c3ccccc3)cn12 returned KB-3-1 tox 16µM*, SW480 rereplic inconclusive, KCNH2 3.1 block 23, KCNH2 WT inh -9, MCF10A rereplic inconclusive and KB-V1 cytotox inactive.
For COc1ccccc1CCNC(=O)c1cccc(S(=O)(=O)NCc2ccccc2)c1 the results were KB-3-1 tox inactive, SW480 rereplic 6%, KCNH2 3.1 block -3, KCNH2 WT inh 1, MCF10A rereplic -1% and KB-V1 cytotox inactive.
O=C(O)c1cc(S(=O)(=O)O)cc(Nc2c3ccccc3nc3ccccc23)c1O was read as KB-3-1 tox inactive, SW480 rereplic 5.2µM*, KCNH2 3.1 block -10, KCNH2 WT inh 4, MCF10A rereplic -15% and KB-V1 cytotox inactive.
`COc1ccc2c(c1O)-c1ccccc1CCN(C)C2` gave KB-3-1 tox inactive, SW480 rereplic -34%, KCNH2 3.1 block 1, KCNH2 WT inh 2, MCF10A rereplic -10% and KB-V1 cytotox inactive.
CCC(C)[C@H](NS(=O)(=O)c1ccc(C)cc1)C(=O)N1CCC(C(=O)N2CCC(C(N)=O)CC2)CC1 (stereo partly specified) was read as KB-3-1 tox inactive, SW480 rereplic inconclusive, KCNH2 3.1 block -11, KCNH2 WT inh -6, MCF10A rereplic -3% and KB-V1 cytotox inactive.
`Cc1ccc(C)c2sc(NC(=O)c3ccc(S(=O)(=O)N4CCC(C)CC4)cc3)nc12` gave KB-3-1 tox inactive and KB-V1 cytotox inactive.
For Oc1c(C(c2ccccc2Cl)N2CCCC2)ccc2cccnc12 (stereo unspecified) the results were KB-3-1 tox 13µM*, SW480 rereplic -4%, KCNH2 3.1 block 7, KCNH2 WT inh -4, MCF10A rereplic inconclusive and KB-V1 cytotox inactive.
For CC(C1=C(CCN(C)C)Cc2ccccc21)c1ccccn1 (stereo unspecified) the results were KB-3-1 tox inactive, SW480 rereplic 0%, KCNH2 WT inh 86, MCF10A rereplic -2% and KB-V1 cytotox 16µM*.
For COc1ccccc1CNC(=O)C(=O)NCCC1CCCCN1S(=O)(=O)c1ccccc1 (stereo unspecified) the results were KB-3-1 tox inactive, SW480 rereplic 13%, KCNH2 3.1 block 0, KCNH2 WT inh -13, MCF10A rereplic 11% and KB-V1 cytotox inactive.
COC(=O)CCC(=O)OC1(C)C(=O)C=C2C=C(C3CC3)N(CCCOC(C)C)C=C2C1=O (stereo unspecified) was read as KB-3-1 tox inconclusive, SW480 rereplic -1%, KCNH2 3.1 block -86*, KCNH2 WT inh -12, MCF10A rereplic -8% and KB-V1 cytotox inconclusive.
`COC(=O)CSc1nnc(C)n1-c1ccc(C)cc1` gave KB-3-1 tox inactive, SW480 rereplic 1%[9.22 µM], KCNH2 3.1 block 2, KCNH2 WT inh -2, MCF10A rereplic -23% and KB-V1 cytotox inactive.
Screening CCOc1ccc(NCc2cccn2-c2nnc(N3CCC(C(=O)NCCCN4C(C)CCCC4C)CC3)s2)cc1 (stereo unspecified) returned KB-3-1 tox inconclusive, SW480 rereplic 26%, KCNH2 3.1 block 13, KCNH2 WT inh -228*, MCF10A rereplic 7% and KB-V1 cytotox inactive.
Screening O=C1C(Cl)=C(NCCCO)C(=O)c2ccccc21 returned KB-3-1 tox 23µM*, SW480 rereplic inconclusive, KCNH2 3.1 block -18, KCNH2 WT inh 0, MCF10A rereplic inconclusive and KB-V1 cytotox inactive.
Screening O=C(O)c1ccccc1C(=O)c1ccc(F)c(F)c1 returned KB-3-1 tox inactive, SW480 rereplic -10%, KCNH2 3.1 block 5, KCNH2 WT inh -2, MCF10A rereplic -18% and KB-V1 cytotox inactive.
CC(=O)Nc1cccc2c1C(=O)N(c1ccccc1OC(C)=O)C2=O was read as KB-3-1 tox inactive, SW480 rereplic -6%, KCNH2 3.1 block 10, KCNH2 WT inh 10, MCF10A rereplic -6% and KB-V1 cytotox inactive.
Screening Cc1c(Cl)cccc1NC(=O)C(C)n1nnc2sc3c(c2c1=O)CCCC3 (stereo unspecified) returned KB-3-1 tox inactive and KB-V1 cytotox inactive.
For COc1ccc(C2=NC(c3ccncc3)=Nc3ccc(OC)cc3N2)cc1 the results were KB-3-1 tox inactive and KB-V1 cytotox inactive.
Screening CCCCCC(=O)Nc1cc(S(=O)(=O)N2CCOCC2)ccc1Oc1ccc(OCC)cc1 returned KB-3-1 tox inactive, SW480 rereplic -8%, KCNH2 3.1 block -1, KCNH2 WT inh 18, MCF10A rereplic 3% and KB-V1 cytotox inconclusive.
CCCOc1ccc(C(=O)Nc2ccc(C)cc2[N+](=O)[O-])cc1 was read as KB-3-1 tox inactive, SW480 rereplic -1%, KCNH2 3.1 block -8, KCNH2 WT inh -4, MCF10A rereplic inconclusive and KB-V1 cytotox inactive.
